Experimental data published in PubChem BioAssay (NCI).
The panel holds about 83,000 compounds, 20% with a hit somewhere; the sample as a whole holds those more often.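 Each cell line was grown in a 96-well plate and treated with one concentration of compound for 48 hours. Values below 10 were considered active.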 The source made the active and inactive calls.

Key:
Test in all cases: NCI-60 one-dose screen, 48 h (100 = growth as untreated, 0 = no growth, -100 = all killed)
Conditions in all cases: 10 µM unless noted
SR leukemia = tested on: SR leukemia
RPMI-8226 leukemia = tested on: RPMI-8226 leukemia
OVCAR-8 ovarian = tested on: OVCAR-8 ovarian
OVCAR-5 ovarian = tested on: OVCAR-5 ovarian
OVCAR-4 ovarian = tested on: OVCAR-4 ovarian
SK-OV-3 ovarian = tested on: SK-OV-3 ovarian
IGROV1 ovarian = tested on: IGROV1 ovarian
OVCAR-3 ovarian = tested on: OVCAR-3 ovarian
HS 578T breast = tested on: HS 578T breast
NCI/ADR-RES ovarian = tested on: NCI/ADR-RES ovarian
T-47D breast = tested on: T-47D breast
BT-549 breast = tested on: BT-549 breast
MDA-MB-435 melanoma = tested on: MDA-MB-435 melanoma
SW-620 colon = tested on: SW-620 colon
MCF7 breast = tested on: MCF7 breast
HCT-116 colon = tested on: HCT-116 colon
HCC-2998 colon = tested on: HCC-2998 colon
KM12 colon = tested on: KM12 colon

Measured: growth

CCCCC1=C(P(=O)(O)O)N[C@H](C(=O)O)CS1
inactive: SR leukemia 96.4% | RPMI-8226 leukemia 99.7% | OVCAR-8 ovarian 95.5% | OVCAR-5 ovarian 94.4% | OVCAR-4 ovarian 91.3% | SK-OV-3 ovarian 80.7% | IGROV1 ovarian 94.3% | OVCAR-3 ovarian 106% | HS 578T breast 109% | NCI/ADR-RES ovarian 108% | T-47D breast 96.7% | BT-549 breast 102% | MDA-MB-435 melanoma 101% | SW-620 colon 96.9% | MCF7 breast 89.3% | HCT-116 colon 96.5% | HCC-2998 colon 89.2% | KM12 colon 110%

O=C(N/N=C/c1ccc(Cl)cc1)c1[nH]c2ccc(Cl)cc2c1-c1ccccc1
active: RPMI-8226 leukemia -3.56% | SK-OV-3 ovarian -1.75% | OVCAR-3 ovarian -13.4% | NCI/ADR-RES ovarian 1.79% | MDA-MB-435 melanoma -33.3% | HCT-116 colon 7.64% | KM12 colon 4.94%
inactive: SR leukemia 52.2% | OVCAR-8 ovarian 28.8% | OVCAR-5 ovarian 51.5% | OVCAR-4 ovarian 41.4% | IGROV1 ovarian 17.3% | HS 578T breast 82% | T-47D breast 73.9% | BT-549 breast 10.2% | SW-620 colon 37.5% | MCF7 breast 13.5% | HCC-2998 colon 26.4%

CCSc1oc(-c2ccccc2)nc1[P+](c1ccccc1)(c1ccccc1)c1ccccc1
inactive: OVCAR-5 ovarian 27.6% | OVCAR-4 ovarian 13.1% | HS 578T breast 18.4% | NCI/ADR-RES ovarian 67.4% | SW-620 colon 10.8% | HCC-2998 colon 14.5%
active: SR leukemia 1.17% | RPMI-8226 leukemia -18.9% | OVCAR-8 ovarian 7.86% | SK-OV-3 ovarian -16.1% | IGROV1 ovarian 5.02% | OVCAR-3 ovarian 3.17% | T-47D breast 1.87% | BT-549 breast -10.9% | MDA-MB-435 melanoma 3.45% | MCF7 breast 4.96% | HCT-116 colon 2.27% | KM12 colon -16.2%

CCOC(=O)n1cc(-c2nonc2-c2cn(C(=O)OCC)c3ccc(Br)cc23)c2ccccc21
inactive: SR leukemia 78.4% | RPMI-8226 leukemia 88.9% | OVCAR-8 ovarian 85.6% | OVCAR-5 ovarian 64.4% | OVCAR-4 ovarian 79.1% | SK-OV-3 ovarian 79.8% | IGROV1 ovarian 52.6% | OVCAR-3 ovarian 79.1% | HS 578T breast 87% | NCI/ADR-RES ovarian 86.5% | T-47D breast 52.9% | BT-549 breast 98.3% | MDA-MB-435 melanoma 99.9% | SW-620 colon 85.8% | MCF7 breast 69.6% | HCT-116 colon 62.7% | HCC-2998 colon 86.9% | KM12 colon 72.7%

Cc1cc(N2CCCCC2)cc(C)c1-c1csc(NC(=O)c2ccncc2)n1
inactive: SR leukemia 37.7% | RPMI-8226 leukemia 37.5% | OVCAR-8 ovarian 51.2% | OVCAR-5 ovarian 92.6% | OVCAR-4 ovarian 24.2% | SK-OV-3 ovarian 62.6% | IGROV1 ovarian 64.4% | OVCAR-3 ovarian 50.5% | HS 578T breast 75.2% | NCI/ADR-RES ovarian 56.4% | T-47D breast 34.3% | BT-549 breast 57.6% | MDA-MB-435 melanoma 37.1% | SW-620 colon 69.9% | MCF7 breast 32.6% | HCT-116 colon 20.7% | HCC-2998 colon 97.4% | KM12 colon 64.5%

CCNCCNc1cc(-c2ccc(C(F)(F)F)cc2)c(C#N)c2nc3ccccc3n12
active: SR leukemia -47.6% | RPMI-8226 leukemia -38.8% | OVCAR-8 ovarian -47.2% | OVCAR-5 ovarian -61.9% | OVCAR-4 ovarian -61.8% | SK-OV-3 ovarian -94.1% | IGROV1 ovarian -78.5% | OVCAR-3 ovarian -88.3% | HS 578T breast -46.3% | NCI/ADR-RES ovarian -49.7% | T-47D breast -59.4% | BT-549 breast -73.9% | MDA-MB-435 melanoma -96.9% | SW-620 colon -73.7% | MCF7 breast -71.6% | HCT-116 colon -95.4% | HCC-2998 colon -99.6% | KM12 colon -85.1%

O=C1c2ccc3c4c5ccc(c24)C(=O)N1CCCOCCCCOCCCNCc1ccc(cc1)CNCCCOCCCCOCCCN(C3=O)C5=O
active: SR leukemia -10.9% | RPMI-8226 leukemia 3.9% | OVCAR-8 ovarian -29.6% | OVCAR-5 ovarian -63.3% | OVCAR-4 ovarian -97.8% | IGROV1 ovarian -78.4% | OVCAR-3 ovarian -27.2% | T-47D breast -48.7% | MDA-MB-435 melanoma -95.4% | SW-620 colon -37.8% | MCF7 breast -58.3% | HCT-116 colon -62.9% | HCC-2998 colon -75% | KM12 colon -30.4%
inactive: SK-OV-3 ovarian 12.9% | HS 578T breast 85.6% | NCI/ADR-RES ovarian 90% | BT-549 breast 68.7%

c1ccc2cc(C[n+]3ccn(CCCCCCCCCCn4cc[n+](Cc5ccc6ccccc6c5)c4)c3)ccc2c1
inactive: OVCAR-8 ovarian 11.1% | OVCAR-5 ovarian 12.8% | OVCAR-4 ovarian 12.5% | NCI/ADR-RES ovarian 99.5% | MDA-MB-435 melanoma 18.2% | SW-620 colon 23.2% | MCF7 breast 15.7% | HCT-116 colon 13.3% | HCC-2998 colon 25.2%
active: SR leukemia -45.2% | RPMI-8226 leukemia 9.87% | SK-OV-3 ovarian -17.1% | IGROV1 ovarian -26.1% | OVCAR-3 ovarian 4.99% | HS 578T breast -1.11% | T-47D breast -0.597% | BT-549 breast -39.6% | KM12 colon -5.93%

CCCCCCCCCc1ccc(OCCOCCOCCOCCOCCOCCOCCOCCOCCO)cc1
inactive: OVCAR-5 ovarian 48.3% | OVCAR-4 ovarian 22.4% | SK-OV-3 ovarian 110% | IGROV1 ovarian 24.4% | T-47D breast 116% | SW-620 colon 19.1% | MCF7 breast 10.9% | HCT-116 colon 11% | HCC-2998 colon 23.3% | KM12 colon 13.3%
active: SR leukemia -2.84% | RPMI-8226 leukemia -12.1% | OVCAR-8 ovarian 9.01% | OVCAR-3 ovarian 2.54% | HS 578T breast 8.85% | NCI/ADR-RES ovarian 1.74% | BT-549 breast -9.07% | MDA-MB-435 melanoma 7.48%

COc1cccc(CNc2ccc3ncnc(Nc4ccc(F)c(Cl)c4)c3c2)c1
inactive: SR leukemia 50.5% | RPMI-8226 leukemia 68.3% | OVCAR-8 ovarian 59.3% | OVCAR-5 ovarian 72.2% | OVCAR-4 ovarian 60.6% | SK-OV-3 ovarian 42.6% | IGROV1 ovarian 36.8% | OVCAR-3 ovarian 53.8% | HS 578T breast 87.4% | NCI/ADR-RES ovarian 54.7% | T-47D breast 51.3% | BT-549 breast 86.8% | MDA-MB-435 melanoma 78.3% | SW-620 colon 76.6% | MCF7 breast 65.2% | HCT-116 colon 64.9% | HCC-2998 colon 86.4% | KM12 colon 76.6%

CC(=O)N1N=C(c2ccc(Nc3nc(Nc4ccccc4)nc(Nc4ccccc4)n3)cc2)CC1c1cccc([N+](=O)[O-])c1 (stereo unspecified)
inactive: SR leukemia 83.8% | RPMI-8226 leukemia 68% | OVCAR-8 ovarian 92.6% | OVCAR-5 ovarian 87.6% | OVCAR-4 ovarian 91.2% | SK-OV-3 ovarian 103% | IGROV1 ovarian 79.4% | OVCAR-3 ovarian 98.1% | HS 578T breast 88.6% | NCI/ADR-RES ovarian 94.7% | T-47D breast 66.4% | BT-549 breast 111% | MDA-MB-435 melanoma 96.1% | SW-620 colon 94.9% | MCF7 breast 91.4% | HCT-116 colon 95.5% | HCC-2998 colon 103% | KM12 colon 129%

Cc1ccc(NC(=O)c2sc3nc(C)c(Br)c(C)c3c2N)cc1
inactive: SR leukemia 81.6% | RPMI-8226 leukemia 83.3% | OVCAR-8 ovarian 39.7% | OVCAR-5 ovarian 79.1% | OVCAR-4 ovarian 11.7% | SK-OV-3 ovarian 48.9% | IGROV1 ovarian 51.8% | OVCAR-3 ovarian 67% | HS 578T breast 31.8% | NCI/ADR-RES ovarian 51.8% | T-47D breast 61.9% | BT-549 breast 79.7% | MDA-MB-435 melanoma 81.8% | SW-620 colon 78.3% | MCF7 breast 59.1% | HCT-116 colon 72.6% | HCC-2998 colon 92.1% | KM12 colon 74.8%

COc1ccc(C/C(C)=C(\c2ccc(Cl)cc2)c2ccc(OCCN3CCCCC3)cc2)cc1
inactive: SR leukemia 80.6% | RPMI-8226 leukemia 90.6% | OVCAR-8 ovarian 94.9% | OVCAR-5 ovarian 81.4% | OVCAR-4 ovarian 102% | SK-OV-3 ovarian 103% | IGROV1 ovarian 99.9% | OVCAR-3 ovarian 114% | HS 578T breast 86.8% | NCI/ADR-RES ovarian 108% | T-47D breast 75.1% | BT-549 breast 96.7% | MDA-MB-435 melanoma 102% | SW-620 colon 88.4% | MCF7 breast 81.7% | HCT-116 colon 100% | HCC-2998 colon 98.5% | KM12 colon 104%

Nc1[nH]n2cc(-c3ccccc3)nc2c1N=Nc1ccc(S(N)(=O)=O)cc1
active: RPMI-8226 leukemia 5.77% | HS 578T breast 5.14%
inactive: SR leukemia 13.3% | OVCAR-8 ovarian 36.6% | OVCAR-5 ovarian 65.4% | OVCAR-4 ovarian 36.9% | SK-OV-3 ovarian 13.3% | IGROV1 ovarian 15.3% | OVCAR-3 ovarian 46.8% | NCI/ADR-RES ovarian 90% | T-47D breast 42.8% | BT-549 breast 59.5% | MDA-MB-435 melanoma 28.9% | SW-620 colon 26.1% | MCF7 breast 45.5% | HCT-116 colon 22.6% | HCC-2998 colon 45.5% | KM12 colon 33.3%

O=C(CN1C(=O)NC2NC(=O)NC21)N/N=C/c1ccccc1[N+](=O)[O-] (stereo unspecified)
inactive: SR leukemia 110% | RPMI-8226 leukemia 109% | OVCAR-8 ovarian 104% | OVCAR-5 ovarian 108% | OVCAR-4 ovarian 99.6% | SK-OV-3 ovarian 104% | IGROV1 ovarian 107% | OVCAR-3 ovarian 123% | HS 578T breast 107% | NCI/ADR-RES ovarian 105% | T-47D breast 104% | BT-549 breast 97.9% | MDA-MB-435 melanoma 104% | SW-620 colon 105% | MCF7 breast 85.1% | HCT-116 colon 107% | HCC-2998 colon 118% | KM12 colon 104%

CCN(CC)CCn1c2ccc(OC)cc2c2sc3cc(OC)ccc3c(=O)c21
active: SR leukemia 1.43% | SW-620 colon 8.87% | MCF7 breast 4.61% | HCT-116 colon 4.6%
inactive: RPMI-8226 leukemia 11.8% | OVCAR-8 ovarian 30% | OVCAR-5 ovarian 37.1% | OVCAR-4 ovarian 37.7% | SK-OV-3 ovarian 56.5% | IGROV1 ovarian 14.5% | OVCAR-3 ovarian 31.5% | HS 578T breast 46.1% | NCI/ADR-RES ovarian 23% | T-47D breast 48.5% | BT-549 breast 61.7% | MDA-MB-435 melanoma 35.7% | HCC-2998 colon 35.7% | KM12 colon 22.4%

O=[N+]([O-])c1ccc(O)cc1Br
inactive: SR leukemia 99.1% | RPMI-8226 leukemia 91.4% | OVCAR-8 ovarian 100% | OVCAR-5 ovarian 94% | OVCAR-4 ovarian 89.3% | SK-OV-3 ovarian 101% | IGROV1 ovarian 101% | OVCAR-3 ovarian 106% | HS 578T breast 98.4% | NCI/ADR-RES ovarian 98.9% | T-47D breast 96.8% | BT-549 breast 91.2% | MDA-MB-435 melanoma 100% | SW-620 colon 104% | MCF7 breast 92.9% | HCT-116 colon 95.4% | HCC-2998 colon 103% | KM12 colon 101%
